Unmarked numbers belong to inactive results.

This assay has as its system Toxoplasma gondii RH 2F1 tachyzoites (intracellular in HFF). Kind of assay: parasite survival relative to DMSO control; higher = less antiparasitic activity, active = 20 or less. The conditions noted are these: 1 µM; 72 h. Put shortly:
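Survival is the β-galactosidase-derived signal from intracellular Toxoplasma gondii RH-2F1 tachyzoites, expressed as a percentage of infected wells treated with DMSO. HFF cells (5 × 10^3 cells/well, 96-well plates) were infected with 5 × 10^3 parasites in D2 medium for 3 h and then treated with compound at 1 μM for 72 h at 37°C in 5% CO2. After lysis, CPRG was added and absorbance at 570 nm was read at 30 min, with 2 or more biological replicates.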
For the compound `COc1cccc(N2CCN(C3=Nc4c(F)cccc4[C@H](CC(=O)O)N3c3cc(C(F)(F)F)ccc3OC)CC2)c1`, the parasite survival was 41.2%.

Turning to `Cc1cccc(C)c1C(=O)Nc1nc(-c2ccccn2)cc2ccccc12`, the parasite survival is 4.42% (active).

Take `C[C@@H](c1nc(-c2ccc(C#N)cc2)cs1)[C@](O)(Cn1cncn1)c1ccc(F)cc1F`: the parasite survival is 62.9%.

`NC(=O)c1nccn([C@@H]2O[C@H](CO)[C@@H](O)[C@H]2O)c1=O`: the parasite survival was 59.3%.

For `Cc1ncc([N+](=O)[O-])n1CC(O)CN1CCOCC1` (stereo not given), the parasite survival was 52.5%.

Take `O=C(O)C(Cc1c[nH]c2ccccc12)N1C(=O)c2ccccc2C1=O` (stereo not given): the parasite survival was 46.6%.

Take `c1cc(CN2CCCNCCNCCCNCC2)ccc1CN1CCCNCCNCCCNCC1`: the parasite survival is 91.5%.

With `COc1ccc(NC(=O)CC2Sc3ncnn3C2=O)cc1` (stereo not given), the parasite survival was 22.1%.

On to `Clc1cc(Cl)c2c(c1)CCc1ccccc1C2n1ccnc1` (stereo not given), for which the parasite survival was 7.97% (active).

On to `CCCCc1ccc(-c2cc(C(=O)O)cc(-c3ccc(Cl)cc3)n2)cc1`, for which the parasite survival was 40.8%.

In the case of `CCO/N=C/c1ccc(OCCCCN2CCN(c3ccncc3)C2=O)cc1`, the parasite survival is 47.7%.

Turning to `Nc1nc(Nc2ccc3nc(-c4ccc(F)cc4)cc(N)c3c2)cc(-c2ccccc2)n1`, the parasite survival was 4.03% (active).

For `O=C(CCCC(F)(F)F)N1CCC(c2nc(-c3nccs3)no2)CC1`, the parasite survival is 68%.

In the case of `O=C(Nc1nnc(-c2ccc(Cl)cc2)o1)c1nc2ccccc2s1`, the parasite survival was 62.5%.

In the case of `OCCC#Cc1nc(-c2ccc(F)cc2)c(-c2ccncc2)n1CCCc1ccccc1`, the parasite survival was 9.3% (active).

In the case of `Cc1cc(-c2ccccc2)c(C(=O)C(=O)Nc2ccc(N3CCN(c4ncc(F)cn4)CC3)cc2)n1C`, the parasite survival is 9.71% (active).

For the compound `O=C(O)c1ccccc1Sc1ncnc2sc3c(c12)CCC3`, the parasite survival was 44.2%.

`CCCCCc1ccc(C(=O)NCCn2cc(CCCCCc3c[nH]c(N)n3)nn2)cc1`: the parasite survival is 67.5%.

With `COCCn1cnc2c(O)nc(Nc3ccccc3)nc21`, the parasite survival was 67%.

Consider `N=c1n(CCN2CCCCC2)c2ccccc2n1CC(O)COc1ccc(Cl)cc1Cl` (stereo not given), for which the parasite survival was 10.8% (active).

Take `CC(=O)Oc1ccccc1C(=O)Nc1ncc([N+](=O)[O-])s1`: the parasite survival was 75.8%.

For `CN1c2ccc(Cl)cc2N(c2ccccc2)C(=O)c2cn(Cc3ccc(CN4CCOCC4)cc3)nc21`, the parasite survival was 44%.

As to `C(=C\c1nc2ccccc2[nH]1)/c1ccc2c(c1)OCO2`, the parasite survival is 22.1%.

Turning to `Cc1oncc1C(=O)Nc1ccc(C(F)(F)F)cc1`, the parasite survival is 77.7%.

`COc1ccc(COc2cc3oc(=O)c4cc(C(C)O)ccc4c3cc2OC)cc1` (stereo not given): the parasite survival is 57%.

(Values after the supplement of paper PMC10941209.)
